Only some compounds are listed: those with a hit (about 5.7% of all), similar ones and a draw of the others.
MPTP block: inhibitors of mitochondrial permeability transition pore; actives 1.4% (n = 360,000); isolated mouse mitochondria, Ca2+ swelling absorbance, 30 min; inhibition, % at 10 µM;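 active = inhibition of 50% or more, scaled per plate between neutral and stimulator controls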
FAS-TE inh: inhibitors of human fatty acid synthase thioesterase domain; P49327; actives 0.67% (n = 360,000); inhibition, % at 15 µM; recombinant FAS-TE, OMFH fluorogenic substrate, fluorescence endpoint; AID 602261;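 active = compounds whose normalised, plate-corrected inhibition of enzyme fluorescence in the single-dose primary screen is 50% or more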
GRIN3A LBD mod: modulators (binders) of human NR3A ligand-binding domain; Tm shift relative to glycine control, % at 25 µM; AID 1259313; actives 2.5% (n = 340,000); NR3A LBD differential scanning fluorimetry, Tm shift; 0% = protein alone, 100% = glycine-bound protein;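 active = melting temperature shift of at least 10% of the positive control shift, at one fixed dose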
rCAG RNA binder: binds r(CAG) RNA repeats. r(CAG) RNA repeat, TO-PRO-1 dye displacement fluorescence. inhibition, % at 3 µM. actives 1.3% (n = 370,000);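 active = inhibition above the plate cutoff, the mean of all test compounds on that plate plus 3 SD, cut at about 35% in these data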;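 note: higher means more dye released from RNA so lower well fluorescence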
Myeloid diff MLP: promotes myeloid progenitor differentiation; actives 1% (n = 360,000); calls only at 10 µM; ER-HoxA9 myeloid progenitors, lysozyme-GFP differentiation, flow cytometry;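 active = normalized GFP-positive differentiation at or above the plate's own cutoff, the solvent-only control mean plus 3 SD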;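 note: cells exposed to compound for four days before flow analysis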
Each line names hits and unclear results; the compound was inactive in the other large screens.

O=C(Nc1cccc(Cl)c1)c1ccc(NCCCN2CCOCC2)c([N+](=O)[O-])c1	none
CCc1cc(=O)oc2cc(OC(=O)c3ccco3)ccc12	GRIN3A LBD mod 476.1
CC(=O)Nc1ccc2nc(NC(=O)CCc3ccccc3)sc2c1	GRIN3A LBD mod 22.5
Cc1ccc(NC(=O)Cn2c3ccc(F)cc3c3nc4n(c(=O)c32)CCS4)cc1F	GRIN3A LBD mod 12.1
Cc1ccc(C(=O)/C=C/c2ccc(Br)cc2)o1	Myeloid diff MLP active
CCC(=O)Nc1cccc(C(=O)/C=C/c2cccs2)c1	none
CSc1ccccc1-n1nnnc1SCC(=O)Nc1ccccc1C	GRIN3A LBD mod 14.2
O=C(CSc1nc(-c2ccc(F)cc2)cs1)Nc1ccccn1	GRIN3A LBD mod 13
COc1ccc(CCNS(=O)(=O)c2ccc3c(c2)CCCC3)cc1OC	none
CCCN1C(=O)/C(=C/C=C2\N(CC)c3ccccc3C2(C)C)SC1=S	Myeloid diff MLP active
COc1ccccc1Nc1nc(-c2cccc(N3C(=O)c4ccccc4C3=O)c2)cs1	GRIN3A LBD mod 15.5
O=C1[C@H]2[C@@H](c3ccc(F)cc3)N3C(=O)N(c4cccc(Cl)c4)C(=O)[C@@]3(Cc3ccccc3)[C@H]2C(=O)N1C1CCCCC1	FAS-TE inh 72.1
CC(=O)N1N=C2/C(=C/c3ccccc3)CCCC2C1c1ccccc1 (stereo not given)	none
COC(=O)C1=C(C)N(C)C(=NCc2ccc3c(c2)OCO3)NC1c1ccc(C(F)(F)F)cc1 (stereo not given)	none (no result: MPTP block, FAS-TE inh, GRIN3A LBD mod, Myeloid diff MLP)
Cc1cc2nc(-c3ccc(SCC(=O)N4CCc5ccccc54)nc3)[nH]c2cc1C	GRIN3A LBD mod 25.2 (no result: rCAG RNA binder)
COc1cc(/C=C(\C#N)c2nc3ccccc3[nH]2)ccc1OC(=O)c1ccco1	none
COc1ccc(C(=O)COc2ccc(NC(C)=O)cc2)cc1	GRIN3A LBD mod 13
O=C1OC(c2ccc(F)cc2)=C/C1=C\c1ccc(O)cc1	GRIN3A LBD mod 17
Cn1cccc1-c1cc(C(=O)N/N=C/c2ccc(Cl)cc2)[nH]n1	GRIN3A LBD mod 19.0
O=c1cc(-c2ccccc2)oc2ccc(Cl)cc12	GRIN3A LBD mod 14.0 (no result: Myeloid diff MLP)
O=C1C2C(CC3c4ccccc4CCN32)CN1c1ccccc1 (stereo not given)	none (no result: MPTP block, FAS-TE inh, GRIN3A LBD mod, Myeloid diff MLP)
COC(=O)c1c(C)cc(OC(C)=O)c(C)c1OC(C)=O	none
CC(=O)O[C@H]1C=C[C@@H](NC(=O)OC(C)(C)C)C1	none (no result: MPTP block, FAS-TE inh, GRIN3A LBD mod, Myeloid diff MLP)
CCCCC(=O)OCC(=O)Nc1ccc(OC(F)F)cc1	GRIN3A LBD mod 13.1
Cc1nc2c(sc(=S)n2Cc2ccco2)c(=O)n1CC(=O)Nc1ccc(F)cc1	GRIN3A LBD mod 14
COC(=O)[C@]1(Cc2ccccc2)NC=C(C(=O)c2ccccc2)[C@@H]1c1cccs1	none (no result: MPTP block, FAS-TE inh, GRIN3A LBD mod, Myeloid diff MLP)
CCNc1sc(C(=O)c2cccs2)c(N)c1-c1nc2ccccc2s1	GRIN3A LBD mod 21
COc1ccc(-c2cc(C(=O)N3CCCCCC3)c3ccccc3n2)cc1OC	none (no result: GRIN3A LBD mod)
Cc1onc(-c2ccccc2)c1-c1nnc(COC(=O)c2ccc(O)cc2)o1	GRIN3A LBD mod 10
CN(C)c1ccc(N=Nc2cccc3ccoc23)cc1	GRIN3A LBD mod 22
COC(=O)[C@H]1[C@@H](O)[C@@]2(O)c3c(OC)cc(OC)cc3O[C@@]2(c2ccc(OC)cc2)[C@@H]1c1ccc(F)cc1	none (no result: MPTP block, FAS-TE inh, GRIN3A LBD mod, Myeloid diff MLP)
CCOC(=O)/C(C#N)=C\c1ccc(N2CCN(C/C=C/c3ccccc3)CC2)cc1	Myeloid diff MLP active
O=C(CSc1nnc(-c2ccco2)o1)Nc1c(F)cccc1F	none
Oc1c(C=Nc2ccccc2)sc(=S)n1Cc1ccccc1	Myeloid diff MLP active
COC(=O)CC1SC(=O)NC1=Nc1cccc(C)c1 (stereo not given)	none
COc1ccc(C(=O)Nc2ccc(Cl)cn2)cc1Cl	GRIN3A LBD mod 30
Nn1c(SCC(=O)N2CCCC2=O)nnc1-c1cccs1	none
CCCc1[nH]n(-c2ccc([N+](=O)[O-])cc2)c(=O)c1C=NCCc1c[nH]c2ccccc12	GRIN3A LBD mod 22
O=C1[C@H]2[C@@H](c3ccc(F)cc3)N3C(=O)N(c4ccccc4)C(=O)[C@@]3(Cc3ccc(Cl)cc3)[C@H]2C(=O)N1C1CCCCC1	FAS-TE inh 93.6
COc1ccc(OC)c(/C=N\NC(=O)c2cc3c(ccc4ccccc43)o2)c1	GRIN3A LBD mod 22
COC(=O)c1cc2c(c3c4cc(OC)ccc4n(S(=O)(=O)c4cccc(C)c4)c13)C(=O)N(C)C2	none (no result: MPTP block, FAS-TE inh, GRIN3A LBD mod, Myeloid diff MLP)
COc1ccc(Cn2cc(CN3[C@@H](c4ccccc4)COc4cc(Br)ccc4S3(=O)=O)nn2)cc1	none (no result: MPTP block, FAS-TE inh, GRIN3A LBD mod, Myeloid diff MLP)
CCOC(=O)/C(C#N)=C\c1cc(C)n(-c2ccccc2)c1C	none
O=C(Nc1ccc(-c2nc3ccccc3[nH]2)cc1)c1cccc(N2C(=O)CCC2=O)c1	none
Nc1ncnc2c1ncn2[C@@H]1O[C@H](CNS(=O)(=O)c2cc(S(=O)(=O)c3ccccc3)cs2)[C@@H](O)[C@H]1O	GRIN3A LBD mod 15.4
O=C(O)CN1C(=O)/C(=C/c2cccc(Cl)c2)Oc2ccccc21	rCAG RNA binder 52
CCCCOCCCNC(=O)C[C@@H]1C(=O)N(CCc2ccc(Cl)cc2)C2=CCCC[C@]21C(=O)OCC	none (no result: MPTP block, FAS-TE inh, GRIN3A LBD mod, Myeloid diff MLP)
Cc1ccc(N/C(N)=N/c2nc(C)cc(C)n2)cc1	none
Cc1[nH]n(-c2ccc([N+](=O)[O-])cc2)c(=O)c1C=NCCc1c[nH]c2ccccc12	GRIN3A LBD mod 27
CC(=O)Nc1cccc(NC(=O)CCNC(=O)c2ccccc2)c1	none
COc1ccc(NC(=O)c2nnn(CC(=O)Nc3ccc4c(c3)OCO4)c2N)cc1OC	none
Cc1cc(C)n(Cc2ccc(NC(=O)c3ccc(COc4ccccc4Br)cc3)cc2)n1	GRIN3A LBD mod 10
COC(=O)c1cc2occc2n1CC(=O)Nc1cc(OC)cc(OC)c1	GRIN3A LBD mod 11
Fc1ccc(Cn2ccc3ccc(-c4ccc5ccn(Cc6ccc(F)cc6F)c5c4)cc32)c(F)c1	none (no result: MPTP block, FAS-TE inh, GRIN3A LBD mod, Myeloid diff MLP)
CC(=O)OCCN1C(=O)c2cccnc2C1=O	GRIN3A LBD mod 13
O=C(Nc1ccc(F)cc1)Nc1cccnc1	none
Nc1n[nH]c(N)c1N=Nc1ccc(Cl)cc1Cl	GRIN3A LBD mod 20
COc1ccc(CN(C(=S)Nc2ccccc2)C2CC(=O)N(c3ccc(Cl)cc3)C2=O)cc1 (stereo not given)	GRIN3A LBD mod 24.5
COC(=O)[C@]12C[C@H](CC(=O)NCc3ccc(C)o3)C(=O)N(Cc3ccco3)C1=C[C@H](C(C)(C)C)O[C@@H]2C	none (no result: MPTP block, FAS-TE inh, GRIN3A LBD mod, Myeloid diff MLP)
CCOc1ccc(N(CC(=O)Nc2c(C)n(C)n(-c3ccccc3)c2=O)S(=O)(=O)c2cccs2)cc1	none (no result: MPTP block, FAS-TE inh, GRIN3A LBD mod, Myeloid diff MLP)
Cc1ccc2nc(NC(=O)C3CCN(S(=O)(=O)c4cccc5nsnc45)CC3)sc2c1	none
COc1ccc(-c2[nH]ncc2Oc2ccccc2OC)c(O)c1	Myeloid diff MLP active
COc1ccccc1[C@H]1C(c2ccc(F)cc2)=NN(c2ccccc2)[C@@H]1CO	none
COc1ccc(Nc2ccc(Nc3ccc(OC)cc3)nn2)cc1	GRIN3A LBD mod 26.9
COc1ccc(NC(=O)CN(C)S(=O)(=O)c2ccccc2)cc1	none

Screening results (PubChem)
